Each structure is given as a SMILES string. Among all 48,000 compounds or so, about 13,000 (27%) showed an effect of 50% or more. The list shows a part of the results.

The assay deals with Wolbachia pipientis. In words: Anti-Wolbachia Cell-Based Screen. Format: functional. More on the design: scale not given: in the data most compounds retested in dose-response had high values. To be noted: 5 µM.
`CCN(CC1CCOC1)C(=O)NCc1ccc(-n2cncn2)nc1` (centres undefined): the “Percent Effect” value is listed as 19.04%.

For the molecule `Cc1cc(N2CCN(C(=O)c3cc(Cl)c[nH]3)CC2)nc(C)n1`, the “Percent Effect” value stood at -11.81%.

Take `O=C(NC1CC1)C1CCN(c2cccc(C(F)(F)F)n2)CC1`: the “Percent Effect” value is listed as -5.657%.

On to `CC(C)c1nc(CN2CCN(Cc3ccccn3)CC2)cs1`, for which the “Percent Effect” value is reported as -4.826%.

For `Cc1nccn1CCN(C)c1nc(-c2ccc(Cl)cc2)nc2c1CNC2`, the “Percent Effect” value is -50.51%.

For the molecule `CC(NC(=O)CCc1cccc(OC2CCCC2)c1)c1nncn1C` (centres undefined), the “Percent Effect” value is -2.207%.

Turning to `COC(=O)CN1N=C(C(=O)N2CCCC2)S(=O)(=O)c2ccccc21`, the “Percent Effect” value is recorded as 18.69%.

`CSc1nnc(C2CCN(C(=O)N3CCOCC3)CC2)n1C(C)C`: the “Percent Effect” value came to 91.83%.

For the molecule `CC(C)Cc1cc(C(=O)N2CCCC(n3cncn3)C2)[nH]n1` (centres undefined), the “Percent Effect” value is 6%.

With `O=C(c1ccc2[nH]ccc2c1)N1CCCCC1c1nc[nH]n1` (centres undefined), the “Percent Effect” value is on record as 5.747%.

For the molecule `CC(=O)N1CCCN(c2nccc(-c3c(C)nn(C)c3C)n2)CC1`, the “Percent Effect” value is on record as 41.92%.

Consider `CS(=O)(=O)NC1CCN(CCOCc2ccccc2)CC1`, for which the “Percent Effect” value is 0.008163%.

As for `CCC(=O)N1CCN(C(=O)Nc2ccccc2-c2cccs2)CC1`, the “Percent Effect” value is recorded as -6.486%.

`Cc1cnn(CC2CCCN2CC(=O)N(C)Cc2cnn(C)c2)c1` (centres undefined): the “Percent Effect” value is given as -0.6585%.

Take `COCC(=O)N(Cc1cccc(C)c1)Cc1ccccc1OC`: the “Percent Effect” value was -10.99%.

`CCn1ncnc1CN1CCc2[nH]cnc2C1c1ccccn1` (centres undefined): the “Percent Effect” value is -9.23%.

Take `O=C(c1ccncc1)N1CCCC(c2cc(C(F)F)n3ncnc3n2)C1` (centres undefined): the “Percent Effect” value is on record as 88.08%.

With `CNC(=O)c1cccnc1NCc1ccc(-n2cccn2)cc1`, the “Percent Effect” value was -16.78%.

With `O=C(NC[C@H]1CCCC[C@H]1O)c1cccc2[nH]c(-c3ccco3)nc12`, the “Percent Effect” value was found to be 127.5%.

For the molecule `Cc1ccccc1C(C)NC(=O)CN1CCN(Cc2ccc(Br)s2)CC1` (centres undefined), the “Percent Effect” value is listed as 1.299%.

Take `O=C(NCC1(O)CCCCC1)c1coc(COc2cccc(F)c2)n1`: the “Percent Effect” value is listed as -6.674%.

In the case of `O=C(NCC1CCOCC1)[C@H]1C[C@@H]2CCN(Cc3ccncc3)C[C@@H]2O1.O=C(O)C(F)(F)F.O=C(O)C(F)(F)F`, the “Percent Effect” value was 7.253%.

Regarding `CC(C)C(N)C1=N/C(=C2\N=CN=N2)NO1` (centres undefined), the “Percent Effect” value is on record as -4.222%.

With `COC(=O)c1ccc(S(=O)(=O)N(C)CC(N)=O)c(Cl)c1`, the “Percent Effect” value is on record as -3.285%.

As for `Cc1noc([C@@H](C)NCc2cccc(Cl)c2)c1C(=O)O.Cl`, the “Percent Effect” value is on record as -9.594%.

Turning to `Cc1nc2ccccn2c1CN(Cc1cccnc1)CC1CCCO1` (centres undefined), the “Percent Effect” value was determined as -2.807%.

On to `Cn1ccnc1CN1CCN(CC(=O)NCc2cccs2)CC1`, for which the “Percent Effect” value came out at 99.27%.

In the case of `Cc1cc2cc(C(=O)N[C@@H]3CC[C@@H](N4CCNC(=O)C4)[C@@H]3O)ccc2o1`, the “Percent Effect” value was 121.8%.

Turning to `Cc1cc2ncc(C(C)NCc3cccnc3)c(C)n2n1` (centres undefined), the “Percent Effect” value is on record as 0.9631%.

Regarding `O=C(Nc1ccccc1)N1CCn2nnc(COc3cccnc3)c2C1.O=C(O)C(F)(F)F`, the “Percent Effect” value is recorded as -20.87%.

Turning to `OC1CCCN(Cc2c(-c3ccco3)[nH]c3ncccc23)C1` (centres undefined), the “Percent Effect” value worked out at -4.635%.

For `COc1cc(C(=O)NCCc2ccccc2OC)on1`, the “Percent Effect” value is reported as 0.865%.

`Cc1cccc(C(=O)NCc2ccc(OCCN(C)C)cc2)c1C`: the “Percent Effect” value was -6.28%.

`Cc1nccn1CCN(C)C(=O)c1cn(CC2CCCCC2)nn1`: the “Percent Effect” value is 121.2%.

With `Cn1nc(C(=O)N2CCOCC2)c2c1CN(CC1CCC1)C2`, the “Percent Effect” value is 98%.

For the molecule `Cn1c(=O)oc2ccc(NC(=O)N3CCSCC3)cc21`, the “Percent Effect” value is on record as -14.24%.

For `CC(NC(=O)c1cccc(CCC(C)(C)O)c1)c1nnc(N)s1` (centres undefined), the “Percent Effect” value was determined as -8.452%.

Consider `COCCn1ccnc1C1CCCN(C(=O)c2cccnc2SC)C1` (centres undefined), for which the “Percent Effect” value was -0.1241%.

Consider `CC(=O)N[C@@H](CC(C)C)C(=O)N1CCC(n2cc(CC(C)C)nn2)CC1`, for which the “Percent Effect” value is listed as -6.729%.

In the case of `CCN(Cc1cnn(C)c1)C(=O)c1ccccc1O`, the “Percent Effect” value was determined as -0.8063%.

On to `CC(C)NS(=O)(=O)c1cc(C(=O)O)cc(-c2ccccc2CN(C)C)c1`, for which the “Percent Effect” value is reported as 9.283%.

Turning to `CSc1ccc(OC(C)C(=O)Nc2cc(C)n[nH]2)cc1` (centres undefined), the “Percent Effect” value is recorded as -10.9%.

Consider `COc1ccc(CNC(=O)c2ccc(=O)n(C)c2)cc1C`, for which the “Percent Effect” value came to -12.06%.

On to `Cc1nc(C)n(CC2CCCN2CC(=O)N(C)Cc2ccc(C)o2)n1` (centres undefined), for which the “Percent Effect” value is given as 1.913%.

In the case of `Cc1csc(CN2CCC3(CC2)COC(COCC2CC2)C3)n1.O=C(O)C(F)(F)F` (centres undefined), the “Percent Effect” value came to 87.23%.

On to `Cc1cccc(C)c1OCCNC(=O)NC(C)c1nncn1C` (centres undefined), for which the “Percent Effect” value is on record as 5.116%.

For the molecule `CSc1ncccc1C(=O)NCCC(O)c1ccco1` (centres undefined), the “Percent Effect” value is -7.347%.

Consider `CN1CCc2nnc(C3CCCN3S(=O)(=O)c3ccc(F)cc3)n2CC1` (centres undefined), for which the “Percent Effect” value was determined as 101.3%.

As to `Cc1nnc(CN2CCOC(c3ccc(Cl)cc3)C2)o1` (centres undefined), the “Percent Effect” value amounted to -9.345%.

As for `CC(C)c1cc(N2CCSCC2)n2nccc2n1`, the “Percent Effect” value is recorded as -0.2231%.

Consider `Cc1ccc(CNC2(Cc3cc(C(C)(C)O)on3)COC2)o1`, for which the “Percent Effect” value is recorded as -11.3%.

As to `Cc1cc(SCC(=O)O)nc2nn(CC(F)F)c(C)c12`, the “Percent Effect” value came to 120.4%.

Turning to `Cc1nncn1CCNC(=O)C(C)(C)c1cccc(Cl)c1`, the “Percent Effect” value was -9.762%.

As to `Cc1nccc(C(=O)N2CCOC(c3nc(C(C)C)n[nH]3)C2)n1` (centres undefined), the “Percent Effect” value is 122.6%.

On to `CCOc1cccc(C(=O)N2CCCn3nc(CCC(=O)O)cc3C2)c1`, for which the “Percent Effect” value is recorded as -15.16%.

On to `CCC(C)Oc1ccc(CNCCc2c[nH]cn2)cc1Cl` (centres undefined), for which the “Percent Effect” value stood at 95.83%.

As for `Cc1[nH]c2c(C)ccc(C)c2c1CC(=O)NCCNc1cccnc1`, the “Percent Effect” value was 0.5336%.

`C[C@H](N)C(=O)N1CCC(c2[nH]ncc2-c2ccccc2)CC1`: the “Percent Effect” value is recorded as 108.2%.

Consider `Cc1n[nH]c(-c2ccc(NC(=O)C(C)(C)N3CCN(C)CC3)cc2)n1`, for which the “Percent Effect” value was -11.99%.

As for `O=C(c1cnc2ccccn12)N1CCCC(c2ccn[nH]2)C1` (centres undefined), the “Percent Effect” value worked out at 107.7%.

`CN(Cc1nnc2ccccn12)C(=O)NC1CCCCC1`: the “Percent Effect” value is given as -15.02%.

For the molecule `Cc1nc2c(c(N(C)C)n1)CCN(C(=O)c1ccc(N)nc1)C2`, the “Percent Effect” value worked out at 84.83%.

Consider `Cc1cnc(C)c(N2CCCC(CC3CC3)(C(=O)O)C2)n1` (centres undefined), for which the “Percent Effect” value is 0.08182%.

`Cn1ccnc1CN1CCCN(C(=O)c2ccc3c(c2)OCO3)CC1`: the “Percent Effect” value came to 100.5%.

Source of the values: ChEMBL document CHEMBL3988442, “University of Dundee, Small-Polar-MMV Screening Library” (2021).
